The text below walks through data of PubChem BioAssay (NCATS).

Structures are written as SMILES. Records with an inconclusive call do not appear. Entries that show only a call come without a potency. The source made the active and inactive calls. The call rests on the fitted dose curve; in most records, active means well fitted inhibition curve with a large enough effect; inconclusive means small, poorly fitted or top-dose-only effect; inactive means flat fitted curve, though single readings scatter.
Potency means the concentration at half of the fitted maximal effect.

The subject of one assay is DFO2036. The assay is described as follows: qHTS profiling for inhibitors of Plasmodium falciparum proliferation (AID 504749). Further: nearly all actives have a fitted effect of over 60% in size. Conditions: P. falciparum in erythrocytes, SYBR Green DNA, 72 h; series mostly up to 28.7 µM. The gist of the method:
(§1)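 SYBR Green fluorescence (ex 485 nm, em 535 nm) reports parasite DNA after 72 h compound exposure of infected red cells at 0.3% parasitemia, 2.5% hematocrit; signal normalized to 0.29 uM artemisinin and vehicle wells.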
(In general: In qHTS, concentration-response curves come from the screen itself.)
On to `Nc1nc2c(c(=O)[nH]1)N(C=O)[C@H](CNc1ccc(C(=O)N[C@@H](CCC(=O)O)C(=O)O)cc1)CN2`, for which the Potency entry was “inactive”.
Still for that read-out and setting: for `CCCCCCCCCCCC(CC1OC(=O)C1CCCCCC)OC(=O)C(CC(C)C)NC=O` (stereo not drawn) the value was 501 nM (active); for `COc1cccc2c1C(=O)c1c(O)c3c(c(O)c1C2=O)C[C@@](O)(C(=O)CO)C[C@@H]3O[C@H]1C[C@H](N)[C@H](OC2CCCCO2)[C@H](C)O1` (stereo partly drawn), 3550 nM (active); for `COc1ccc2c(c1OC)C(=O)OC2[C@H]1c2c(cc3c(c2OC)OCO3)CCN1C` (stereo partly drawn), “inactive”.
The same measure, in the same setting: the value for `OCC(O)C(O)C(O)CO` (stereo not drawn) was “inactive”; that for `CCC(C(=O)O)C1CCC(C)C(C(C)C(O)C(C)C(=O)C(CC)C2OC3(C=CC(O)[C@@]4(CC[C@](C)(C5CC[C@@](O)(CC)C(C)O5)O4)O3)C(C)CC2C)O1` (stereo partly drawn) was 794 nM (active); that for `COc1ccc([C@@H]2CNC(=O)C2)cc1OC1CCCC1` was “inactive”.

In a further assay the test system is DIV14. Described as above. The settings on record: P. falciparum in erythrocytes, SYBR Green DNA, 72 h; series mostly up to 28.7 µM. The gist of the method: as §1
For the compound `Nc1nc2c(c(=O)[nH]1)N(C=O)[C@H](CNc1ccc(C(=O)N[C@@H](CCC(=O)O)C(=O)O)cc1)CN2`, the Potency entry is “inactive”.
`COc1cccc2c1C(=O)c1c(O)c3c(c(O)c1C2=O)C[C@@](O)(C(=O)CO)C[C@@H]3O[C@H]1C[C@H](N)[C@H](OC2CCCCO2)[C@H](C)O1` (stereo partly drawn): the Potency was 3790 nM (active).
On the same count and under the same terms, the value for `COc1ccc2c(c1OC)C(=O)OC2[C@H]1c2c(cc3c(c2OC)OCO3)CCN1C` (stereo partly drawn) was “inactive”; that for `OCC(O)C(O)C(O)CO` (stereo not drawn) was “inactive”.
On the same count and under the same terms, the value for `COc1ccc([C@@H]2CNC(=O)C2)cc1OC1CCCC1` was “inactive”.

In a further assay the test system is DIV17. The description is as above. Conditions: P. falciparum in erythrocytes, SYBR Green DNA, 72 h; series mostly up to 28.7 µM. In short, it runs like this: as §1
As for `Nc1nc2c(c(=O)[nH]1)N(C=O)[C@H](CNc1ccc(C(=O)N[C@@H](CCC(=O)O)C(=O)O)cc1)CN2`, the Potency result was “inactive”.
`COc1cccc2c1C(=O)c1c(O)c3c(c(O)c1C2=O)C[C@@](O)(C(=O)CO)C[C@@H]3O[C@H]1C[C@H](N)[C@H](OC2CCCCO2)[C@H](C)O1` (stereo partly drawn): the Potency was 2390 nM (active).
For the compound `COc1ccc2c(c1OC)C(=O)OC2[C@H]1c2c(cc3c(c2OC)OCO3)CCN1C` (stereo partly drawn), the Potency entry is “inactive”.
As to `OCC(O)C(O)C(O)CO` (stereo not drawn), the Potency result is “inactive”.
As to `CCC(C(=O)O)C1CCC(C)C(C(C)C(O)C(C)C(=O)C(CC)C2OC3(C=CC(O)[C@@]4(CC[C@](C)(C5CC[C@@](O)(CC)C(C)O5)O4)O3)C(C)CC2C)O1` (stereo partly drawn), the Potency is 601 nM (active).
As for `COc1ccc([C@@H]2CNC(=O)C2)cc1OC1CCCC1`, the Potency result is “inactive”.
